# DT40 TDP1 no CPT – qHTS for Inhibitors of human tyrosyl-DNA phosphodiesterase 1 (TDP1): qHTS in cells in absence of CPT | DT40 Tdp1-/- hTDP1 cells, no CPT, ATP luminescence, 48 h | Potency, µM (doses to about 46.2 µM), without a hit: at the highest dose activity change, negative = growth inhibition, usual class: inhibitors | 15% of 420,000 active | AID 686978, 2013; also: potency is read from the fitted curve at half-maximal effect; nearly all actives have a fitted effect of over 55% in size
#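 Growth of hTDP1-complemented DT40 Tdp1-knockout cells is measured by ATP luminescence after at least 48 hr compound exposure at 37 °C, with DMSO substituting for the 20 nM CPT used in the parallel screen.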
# IL1B secr inh – inflammasome signaling inhibition, IL-1 beta readout; 4.7% of 360,000 active; AID 743279; activity change, % at 57.5 µM; THP-1 LPS/ATP IL-1B secretion, AlphaLISA, 16 h; active compounds read low; in the data active = activity change below about -50%; inconclusive = mostly about -30% to -49%
#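 THP-1 cells pretreated 1 hr with compounds (up to 57.5 uM final), then stimulated with LPS (250 ng/mL final) plus ATP (1.25 mM final); secreted IL-1B measured by AlphaLISA after 16 hr, decreased signal indicating inhibition.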
# ELG1 DNA repair – blocks ELG1-dependent DNA repair in HEK293T cells; AID 504467; Potency, µM (highest dose often 46.1 µM), inactives show at the highest dose activity change, negative = inhibition, actives largely listed as inhibitors; 2.3% of 330,000 active; HEK293T ELG1-luciferase reporter, luminescence, 16 h; DNA damage induced by 5-fluorouridine; also: potency is read from the fitted curve at half-maximal effect; nearly all actives have a fitted effect of over 55% in size
#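 In this reporter screen, reduction of luminescence relative to DMSO vehicle indicated activity. Compounds and 5-fluorouridine were added together to 2,000 cells per well, incubated for 16 hr at 37 °C, then developed with ONE-Glo.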
# TDP1 cell CPT – DT40-hTDP1 cell growth loss with CPT; 12% of 420,000 active; chicken DT40 Tdp1-/-;hTDP1 cells + 20 nM CPT, ATP luminescence, 48 h; Potency, µM (top dose mostly 46.2 µM), for inactives: at the highest dose activity change, negative = growth inhibition, most hits filed as inhibitors; AID 686979; also: potency is read from the fitted curve at half-maximal effect; nearly all actives have a fitted effect of over 55% in size
#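 Chicken DT40 Tdp1-/- cells complemented with human TDP1, 400 cells/well, exposed to compounds plus 20 nM camptothecin for at least 48 h at 37 C; viability read as ATP content by CellTiter-Glo luminescence.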
# HT1080 IDH1KD tx – kills HT-1080 cells with IDH1 knockdown. HT-1080 IDH1 knockdown viability, ATP luminescence, 48 h. Potency, µM (highest dose often 46.1 µM), without a hit: at the top dose activity, negative = toxicity, usual class: cytotoxic. 2% of 360,000 active;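 also: potency is read from the fitted curve at half-maximal effect; 0% = DMSO wells and -100% = cell-free medium wells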
#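 Cytotoxicity counter-line: IDH1KD HT-1080, 48 h, CellTiter-Glo. Curves classed by r2, magnitude and activity.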
# HT1080-NT tox – kills 2HG-producing HT-1080-NT fibrosarcoma cells; Potency, µM (highest dose often 46.1 µM), for inactives: top-dose activity, negative = less viability, usual class: cytotoxic; AID 686970; 1.6% of 360,000 active; HT-1080-NT fibrosarcoma viability, CellTiter-Glo ATP luminescence, 48 h;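 also: NT is the 2HG producing partner of a matched IDH1 knockdown line; potency is read from the fitted curve at half-maximal effect; 0% = DMSO-treated cells and -100% = media-only wells without cells; nearly all actives have a fitted effect of over 55% in size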
#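 Viability by CellTiter-Glo luminescence after 48 h compound exposure at 37C of HT-1080-NT cells (750/well, RPMI, 5% FBS). % activity scaled between DMSO wells and medium-only wells, then curve-fitted and categorized by curve class.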
# The depositor's hits bear a star; ? = inconclusive; . = no result given. In the library only some 19% were active in any assay of this set; here they are far more common. Unless noted, calls follow the shape of the dose curve; as a rule, active = well fitted curve in the direction sought with a large enough effect; inconclusive = small, poorly fitted or top-dose-only effect, or another doubt; inactive = no such curve, though single readings can be large; an effect the other way counts as inactive or inconclusive. Unless noted, % is scaled to controls: 0 for no effect and ±100 for the full control effect.
SMILES,DT40 TDP1 no CPT,IL1B secr inh,ELG1 DNA repair,TDP1 cell CPT,HT1080 IDH1KD tx,HT1080-NT tox
COc1cc(-c2nc3c(c(C)nn3-c3ccccc3)c3cc(OC)c(OC)cc23)ccc1O,20.6µM*,?,18.4µM*,?,-3.5%,-3.8%
COc1cc2c(-c3ccccc3C)nc3c(c(C)nn3-c3ccccc3)c2cc1OC,?,.,.,23.1µM*,.,.
Cc1ccc(CNC(=O)CN2C(=O)CSc3ccc(S(=O)(=O)N4CCCCC4)cc32)cc1,8.2%,?,-5.8%,-25.9%,-0.2%,-5.1%
Cc1cc(C)c(NC(=O)CS(=O)CC(=O)Nc2ccc(N3CCOCC3)cc2)c(C)c1 (stereo unspecified),-13.3%,18.3,16.2%,1.7%,-0.8%,4.9%
COc1ccc(-c2nsc(NC(=O)COc3ccccc3OC)n2)cc1,-26.8%,.,.,-16.4%,.,.
O=C(Nc1ccc(C(=O)N2CCCCC2)cc1)c1ccc([N+](=O)[O-])cc1,?,-11.3,?,-1.0%,4.8%,7.5%
CCCCN1C(=S)NC[C@@H]1c1ccccc1,-18.6%,10.2,0.2%,-13.7%,1.7%,14.6%
CCOc1nc(N=C(N)N)nc2c(C)cccc12,23.1µM*,-12.3,?,16.4µM*,-20.2%,-13.9%
COc1ccc(NC(=O)C2Cc3c(-c4ccc(NC(C)=O)cc4)ccnc3O2)cc1 (stereo unspecified),16.4µM*,-25.2,.,?,-21.7%,-12.8%
Cc1c(/C=N/NC(=O)c2ccccc2O)c2ccccn2c1C(=O)c1ccc(F)cc1,23.1µM*,-87.6*,23.1µM*,?,?,?
COC(=O)[C@@]1(Cc2ccc(F)cc2)[C@H]2c3cc(C(=O)N(C)C)n(CCc4c[nH]c5ccc(O)cc45)c3C[C@H]2CN1C(=O)c1ccccc1,?,-4.7,.,?,-13.4%,-18.4%
Cc1c(C(=O)NCc2ccoc2)oc2ccc3c(c12)C(=O)CC(C)(C)O3,?,-51.8*,?,14.6µM*,?,0.3%
CCS(=O)(=O)N1CCC(C(=O)NCc2ccc(OC)cc2)CC1,7.2%,-0.6,5.7%,13.9%,5.8%,9.7%
COc1ccc(OC)c(S(=O)(=O)N2CC=C(c3c(C)n(CC(=O)N4CCCC4)c4ccccc34)CC2)c1,18.4µM*,.,.,16.4µM*,.,.
Cc1[nH]n2c(=O)cc(C(C)(C)C)nc2c1-c1ccccc1,5.17µM*,34.1,?,4.61µM*,?,-26.2%
Cc1ccc(/C=C/C(=O)OCC(=O)N(C)c2c(N)n(Cc3ccccc3)c(=O)[nH]c2=O)o1,-4.8%,10.0,.,-2.9%,-0.5%,-1.2%
Cn1c(N)c(C(=O)COC(=O)COc2ccc(Br)cc2)c(=O)n(C)c1=O,-1.4%,12.9,9.4%,10.1%,12.4%,16.7%
CCOc1ccc(Nc2ncnc3ccc([N+](=O)[O-])cc23)cc1,6.51µM*,-5.8,9.2µM*,?,-25.0%,-21.8%
CCn1c(SCC(=O)OC(C)C)nnc1-c1ccccc1,-3.5%,-63.9*,-9.5%,3.8%,6.7%,-5.5%
CCN(CC)C(=O)c1cccc(-c2csc(C(O)(c3ccccc3)C(F)(F)F)n2)c1 (stereo unspecified),16.4µM*,-4.3,.,?,16.4µM*,23.1µM*
CCOC(=O)C1(c2ccccc2)CCCNC1=O (stereo unspecified),?,-13.5,.,?,?,-3.2%
C=C1CCN([C@@H](CC(C)C)C(=O)NCc2ccc(OC)cc2)S(=O)(=O)c2ccccc21,23.1µM*,6.0,.,?,1.5%,8.9%
Cc1c(NC(=O)C(C)(C)Oc2ccc(Cl)cc2)cccc1-c1nc2ncccc2o1,23.1µM*,.,.,16.4µM*,.,.
Cc1ccc(-c2noc(CSc3nnc(-c4ccncc4)n3-c3ccc(C)cc3)n2)cc1,16.4µM*,-0.4,-26.1%,20.6µM*,?,-23.6%
CC(SC1=NCCS1)C(=O)Nc1nnc(-c2ccc(Cl)cc2)s1 (stereo unspecified),20.6µM*,?,?,14.6µM*,9.3%,10.6%

# Assay outcomes: PubChem, National Center for Advancing Translational Sciences (NCATS)
